Rows were chosen to be rich in hits. Some 13% of all compounds tested hit in one or more screens of this group.
USP30 block = blocks human USP30 ubiquitin-rhodamine cleavage; purified USP30, Ub-rhodamine cleavage fluorescence; AID 1645860; inhibition, % at 25 µM; actives 5.3% (n = 47,000)
Target sequence (Q70CQ3 whole entry, looked up): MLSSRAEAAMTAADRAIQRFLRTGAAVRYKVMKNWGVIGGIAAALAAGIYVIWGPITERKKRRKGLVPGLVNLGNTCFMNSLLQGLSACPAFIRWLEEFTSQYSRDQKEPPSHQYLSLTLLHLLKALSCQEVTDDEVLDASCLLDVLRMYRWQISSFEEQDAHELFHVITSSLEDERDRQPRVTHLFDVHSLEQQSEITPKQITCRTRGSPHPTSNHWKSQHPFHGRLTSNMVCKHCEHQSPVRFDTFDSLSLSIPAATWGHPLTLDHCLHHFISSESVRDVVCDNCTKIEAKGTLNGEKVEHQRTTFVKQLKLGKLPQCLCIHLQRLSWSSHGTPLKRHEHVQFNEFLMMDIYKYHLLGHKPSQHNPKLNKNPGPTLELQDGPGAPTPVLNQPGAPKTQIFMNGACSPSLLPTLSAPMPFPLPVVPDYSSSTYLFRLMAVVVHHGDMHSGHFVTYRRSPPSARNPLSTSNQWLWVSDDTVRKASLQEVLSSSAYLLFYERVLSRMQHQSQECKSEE
USP10 block = inhibitors of human USP10 deubiquitinase; Q14694; purified USP10, Ub-rhodamine fluorescence, 60 min; inhibition, % at 20 µM; actives 1.1% (n = 47,000); AID 1645856
USP28 block = blocks human USP28 ubiquitin-rhodamine cleavage; AID 1645857; purified USP28, Ub-rhodamine cleavage fluorescence, 30 min; Q96RU2; actives 3% (n = 47,000); inhibition, % at 25 µM
USP17 inh = blocks human USP17 ubiquitin-rhodamine cleavage; A8MUK1; purified USP17, Ub-rhodamine cleavage fluorescence, 3 h; actives 6.5% (n = 47,000); inhibition, % at 50 µM
USP8 inh = blocks human USP8 ubiquitin-rhodamine cleavage. P40818. purified USP8, Ub-rhodamine cleavage fluorescence, 30 min. inhibition, % at 20 µM. actives 4.2% (n = 47,000). AID 1645853
* hit, by the source's call; i = inactive; / = not tested or not shown. Cut-off read from the data, not from the text of the source: active = inhibition above about 30%; inactive = the rest.

SMILES | USP30 block | USP10 block | USP28 block | USP17 inh | USP8 inh
COCCN1C(=O)c2ccccc2C(C(=O)Nc2cccnc2)C12CCCCC2 (stereo not drawn) | 13 | -1 | 10 | 9 | 19
O=C(Nc1ccc(N2CCN(c3ccccc3)C2=O)nc1)C1CCOC1 (stereo not drawn) | 35* | -1 | 10 | 26 | -27
Cc1ccc(F)cc1NC(=O)Cc1nnc(-c2ccc3ncccc3c2)o1 | 1 | -9 | 3 | 25 | 56*
Nc1nccnc1C1CN(C(=O)c2ccc3c(c2)CCCC3)CCO1 (stereo not drawn) | 19 | 1 | 19 | 2 | -3
COc1ccc(NC(=O)CC2Nc3ccccc3OC2=O)cc1 (stereo not drawn) | -32 | -2 | -1 | 13 | -74
O=C(CC1C(=O)Nc2ncnn21)Nc1cccc2ccccc12 (stereo not drawn) | -16 | -2 | -25 | -12 | -21
Cc1ccc2cccc(OCc3nnc(SCC(=O)c4ccc(Cl)cc4)n3C)c2n1 | 39* | 13 | 6 | 61* | 33*
COCCNC(=O)Cn1nnc(-c2ccc(-c3ccc(OC)cc3)cc2)n1 | 35* | 13 | 11 | 26 | 26
Cc1ccc(NC(=O)N2CCC(c3nc(C(=O)N4CCCC4)c(C)o3)CC2)cc1 | 33* | 4 | 6 | 4 | 0
O=C1CCSc2ccccc2N1Cc1ccc([N+](=O)[O-])cc1 | 33* | 5 | 29 | 1 | -106
CCc1ccc2nc(N(CCCn3ccnc3)C(=O)c3cccs3)sc2c1 | 46* | 3 | -1 | / | -32
COc1cccc(Sc2nc(-c3ccccc3)ncc2S(=O)(=O)c2ccccc2)c1 | -9 | 4 | -12 | -20 | -5
Cc1ccc(CNC(=O)c2nn(C)c3c2CCc2sccc2-3)cc1 | 33* | 14 | 36* | / | 16
O=C(NCc1nc(-c2ccc3c(c2)ncn3C2CCCC2)no1)c1cccs1 | -243 | -2 | -34 | 1 | -42
COC(=O)c1ccccc1NC(=O)CSc1nc(C)nc2c1oc1ccccc12 | 8 | 2 | -6 | 45* | 4
CC1=CC2N(c3ccccc31)C(C(=O)C(C)(C)C)C(C(=O)c1ccc3c(c1)OCO3)C21C(=O)Nc2ccccc21 (stereo not drawn) | -184 | -3 | -22 | 22 | 68*
O=C(Nc1cccnc1)C1c2ccccc2C(=O)N(C2CCCC2)C12CCCCC2 (stereo not drawn) | 18 | 9 | 5 | 21 | 36*
Cc1ccc(C(=O)Nc2ccc(C)n(CC(=O)N3CCN(C(C)C)CC3)c2=O)cc1 | 3 | 0 | -5 | 0 | -4
CCc1ccccc1NC(=O)N1CCCC1c1c(C)noc1C (stereo not drawn) | 4 | -1 | 5 | 7 | 5
COc1cccc(CNC(=O)CC(c2cccc(F)c2)n2cccc2)c1 (stereo not drawn) | 4 | 2 | 3 | -22 | -74
Cc1cnc(-c2nnc(C3CCCCN3S(=O)(=O)c3cccc(F)c3)o2)cn1 (stereo not drawn) | 14 | 0 | 10 | 6 | 17
COc1cc(NC(=O)C2Cc3ccccc3CN2C(=O)c2ccco2)cc(OC)c1OC (stereo not drawn) | -34 | -3 | -6 | -5 | -4
O=C(c1ccc2c(c1)OCO2)N1CCN(c2ccccn2)CC1 | 24 | -1 | 12 | 5 | 19
Cc1ccc(CNC(=O)[C@@H](NC(=O)C2CCN(C(=O)[C@@H](N)Cc3ccccc3)CC2)C(C)C)cc1 | 30* | -1 | 12 | -6 | -44
COc1ccc(CC(=O)N2CCC(Nc3cccnc3)C2)cc1 (stereo not drawn) | -132 | -5 | -19 | 42* | -4
SMILES | USP30 block | USP10 block | USP28 block | USP17 inh | USP8 inh
Cc1cc(C(=O)N2C[C@H]3C[C@H]4[C@](C2)(CN(Cc2ccccc2)S4(=O)=O)O3)no1 | 11 | 0 | 13 | 2 | -3
CCN1C(=O)COc2ccc(-c3noc(-c4ccnn4C)n3)cc21 | -6 | -1 | -2 | 26 | -3
O=C1CO[C@H](c2ccc(NC(=O)c3cc(F)cc(F)c3)cc2)[C@@H](CO)N1 | 19 | 0 | 2 | 24 | 5
O=C(Nc1ccc2c(c1)OCCO2)N1CCC2(CC1)Nc1ccccc1-n1cccc12 | 22 | 5 | 19 | 14 | 0
CC(C)=CCC/C(C)=C/CC/C(C)=C/COc1c(O)cc(C=O)c(C=O)c1O | 44* | 78* | 81* | 81* | 71*
COc1ccccc1-n1nnc(C(=O)Nc2ccc(Oc3ccccc3)cc2)c1C | 14 | 6 | 52* | 6 | 8
O=C(CN1CCC2(CCC1=O)CC(=O)c1ccccc1O2)NCc1ccncc1 (stereo not drawn) | -1 | 1 | -19 | -5 | 6
COc1ccc(CCNC(=O)c2ccc3c(c2)N(Cc2ccc(F)cc2)C(=O)c2ccccc2S3=O)cc1OC (stereo not drawn) | -25 | 3 | -10 | -8 | -9
COc1ccc(Cl)cc1NC(=O)Cn1c(=O)n(CCC(=O)N2CCc3ccccc3C2)c(=O)c2ccccc21 | 36* | 5 | 5 | 25 | 34*
